Experimental data as given in the supplement of paper PMC10849652.
The full data set covers some 7,900 targets. This sample favours those with a hit. About 0.6% of all pairs of compound and target were hits. Unmarked numbers belong to inactive results.

How the values were obtained:
Assay in all cases: log2 fold change, soluble protein after heating vs DMSO (PISA); higher = thermal stabilisation; K562 cells, 10 uM, 30 min; active = over 0.2 and 3.5 SD of the protein, either way, in both replicates (recomputed)
[1] = compound: CS(=O)(=O)c1ccc(-c2cnc(N)c(C(=O)Nc3ccccc3)n2)cc1
Outline: (§1)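 K562 cells at 2×10^6 cells/mL were given 10 μM compound for 30 min. Aliquots then went through 3 min of heating across 48°C-58°C, were pooled, and were extracted in PBS with 0.5% NP-40 at 4°C, and the supernatant after 21,000xg for 90 min was quantified by TMTpro 16plex LC-MS/MS with channel sums equalised. Thermal stability relative to control samples, from duplicates, is given as log2 fold change.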

crizotinib = compound: C[C@@H](Oc1cc(-c2cnn(C3CCNCC3)c2)cnc1N)c1c(Cl)ccc(F)c1Cl [crizotinib]
Outline: as §1

[2] = compound: C[C@@H]1COCCN1C2=NC(=NC(=C2)C3(CC3)S(=O)(=O)C)C4=C5C=CNC5=CC=C4
Outline: as §1

[3] = compound: C[C@H](C1=CC=C(C=C1)C(=O)NC2=C3C=CNC3=NC=C2)N
Outline: as §1

duvelisib = compound: C[C@H](Nc1ncnc2nc[nH]c12)c1cc2cccc(Cl)c2c(=O)n1-c1ccccc1 [duvelisib]
Outline: as §1

gandotinib = compound: Cc1cc(Nc2cc(CN3CCOCC3)c3nc(C)c(Cc4ccc(Cl)cc4F)n3n2)n[nH]1 [gandotinib]
Outline: as §1

tozasertib = compound: Cc1cc(Nc2cc(N3CCN(C)CC3)nc(Sc3ccc(NC(=O)C4CC4)cc3)n2)n[nH]1 [tozasertib]
Outline: as §1

[4] = compound: Cc1cc(SCc2sc(-c3ccc(C(F)(F)F)cc3)nc2C)ccc1OCC(=O)O
Outline: as §1

doramapimod = compound: Cc1ccc(-n2nc(C(C)(C)C)cc2NC(=O)Nc2ccc(OCCN3CCOCC3)c3ccccc23)cc1 [doramapimod]
Outline: as §1

ispinesib = compound: Cc1ccc(C(=O)N(CCCN)[C@@H](c2nc3cc(Cl)ccc3c(=O)n2Cc2ccccc2)C(C)C)cc1 [ispinesib]
Outline: as §1

bafetinib = compound: Cc1ccc(NC(=O)c2ccc(CN3CC[C@H](N(C)C)C3)c(C(F)(F)F)c2)cc1Nc1nccc(-c2cncnc2)n1 [bafetinib]
Outline: as §1

[5] = compound: Cc1cccc(CC(=O)N2CCc3c2ccc(-c2cn(C)c4ncnc(N)c24)c3F)n1
Outline: as §1

nilotinib = compound: Cc1cn(-c2cc(NC(=O)c3ccc(C)c(Nc4nccc(-c5cccnc5)n4)c3)cc(C(F)(F)F)c2)cn1 [nilotinib]
Outline: as §1

[6] = compound: Cc1nc(Nc2n[nH]c3c2CN(C(=O)N[C@H](CN(C)C)c2ccccc2)C3(C)C)c2sccc2n1
Outline: as §1

dasatinib = compound: Cc1nc(Nc2ncc(C(=O)Nc3c(C)cccc3Cl)s2)cc(N2CCN(CCO)CC2)n1 [dasatinib]
Outline: as §1

[7] = compound: Cc1ncc(-c2ccnc(Nc3ccc(S(C)(=O)=O)cc3)n2)n1C(C)C
Outline: as §1

[8] = compound: Cn1cc(-c2ccc3c(c2)CCN3C(=O)Cc2cccc(C(F)(F)F)c2)c2c(N)ncnc21
Outline: as §1

[9] = compound: Cn1cc(-c2ccc3nnc(C(F)(F)c4ccc5ncccc5c4)n3n2)cn1
Outline: as §1

tipifarnib = compound: Cn1cncc1[C@@](N)(c1ccc(Cl)cc1)c1ccc2c(c1)c(-c1cccc(Cl)c1)cc(=O)n2C [tipifarnib]
Outline: as §1

mubritinib = compound: FC(F)(F)c1ccc(/C=C/c2nc(COc3ccc(CCCCn4ccnn4)cc3)co2)cc1 [mubritinib]
Outline: as §1

Sequence of UniProt Q96D15 (Q96D15 whole entry, looked up): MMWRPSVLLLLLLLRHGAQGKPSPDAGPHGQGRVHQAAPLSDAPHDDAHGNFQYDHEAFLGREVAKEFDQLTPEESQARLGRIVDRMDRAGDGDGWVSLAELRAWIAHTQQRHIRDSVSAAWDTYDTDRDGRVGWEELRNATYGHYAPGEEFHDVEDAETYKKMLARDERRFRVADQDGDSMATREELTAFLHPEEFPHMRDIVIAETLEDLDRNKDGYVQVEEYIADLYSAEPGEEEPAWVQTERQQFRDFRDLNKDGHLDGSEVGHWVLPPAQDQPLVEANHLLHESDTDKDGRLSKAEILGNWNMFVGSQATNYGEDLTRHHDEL
Sequence of UniProt Q96EV2 (Q96EV2 whole entry, looked up): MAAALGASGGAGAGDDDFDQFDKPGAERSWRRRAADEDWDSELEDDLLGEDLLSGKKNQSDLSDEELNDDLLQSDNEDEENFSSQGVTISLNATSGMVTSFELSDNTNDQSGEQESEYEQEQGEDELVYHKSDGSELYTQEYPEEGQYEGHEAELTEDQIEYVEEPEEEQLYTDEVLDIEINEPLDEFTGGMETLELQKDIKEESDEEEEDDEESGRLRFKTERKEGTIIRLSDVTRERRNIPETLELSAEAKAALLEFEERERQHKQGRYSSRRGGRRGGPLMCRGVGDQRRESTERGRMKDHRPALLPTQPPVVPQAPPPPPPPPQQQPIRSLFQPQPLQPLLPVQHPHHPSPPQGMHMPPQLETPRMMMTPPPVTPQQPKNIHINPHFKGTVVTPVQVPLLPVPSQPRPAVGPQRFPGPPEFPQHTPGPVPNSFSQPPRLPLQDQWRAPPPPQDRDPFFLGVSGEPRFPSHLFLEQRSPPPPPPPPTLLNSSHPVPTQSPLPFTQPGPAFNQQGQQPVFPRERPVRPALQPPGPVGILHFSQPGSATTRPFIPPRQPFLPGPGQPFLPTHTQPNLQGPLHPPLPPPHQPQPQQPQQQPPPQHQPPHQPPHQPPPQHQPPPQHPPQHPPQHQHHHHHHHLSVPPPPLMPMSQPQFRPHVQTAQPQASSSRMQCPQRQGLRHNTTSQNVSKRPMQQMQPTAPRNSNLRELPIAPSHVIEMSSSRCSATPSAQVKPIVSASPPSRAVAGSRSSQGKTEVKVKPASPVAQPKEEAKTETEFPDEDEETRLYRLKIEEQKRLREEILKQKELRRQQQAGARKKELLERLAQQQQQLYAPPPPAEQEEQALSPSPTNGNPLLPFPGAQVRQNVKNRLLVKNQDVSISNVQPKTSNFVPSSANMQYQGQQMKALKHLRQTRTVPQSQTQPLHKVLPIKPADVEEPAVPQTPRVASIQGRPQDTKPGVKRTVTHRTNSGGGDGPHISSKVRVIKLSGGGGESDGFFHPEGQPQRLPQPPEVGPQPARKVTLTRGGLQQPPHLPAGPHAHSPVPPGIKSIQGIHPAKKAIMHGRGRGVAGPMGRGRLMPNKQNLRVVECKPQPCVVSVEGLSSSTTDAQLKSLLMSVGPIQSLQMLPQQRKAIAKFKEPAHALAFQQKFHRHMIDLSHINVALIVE
Sequence of UniProt Q9BUV8 (Q9BUV8 whole entry, looked up): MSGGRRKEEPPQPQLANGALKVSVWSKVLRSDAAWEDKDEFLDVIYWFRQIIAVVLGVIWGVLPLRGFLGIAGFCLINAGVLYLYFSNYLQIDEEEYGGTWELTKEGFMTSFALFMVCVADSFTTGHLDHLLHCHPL
Sequence of UniProt O43665 (O43665 whole entry, looked up): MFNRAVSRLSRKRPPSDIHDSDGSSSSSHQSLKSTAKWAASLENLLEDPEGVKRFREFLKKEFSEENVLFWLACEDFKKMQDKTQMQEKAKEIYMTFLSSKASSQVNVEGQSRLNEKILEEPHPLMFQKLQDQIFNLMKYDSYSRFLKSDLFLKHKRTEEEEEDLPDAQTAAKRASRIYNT
Sequence of UniProt P27694 (P27694 whole entry, looked up): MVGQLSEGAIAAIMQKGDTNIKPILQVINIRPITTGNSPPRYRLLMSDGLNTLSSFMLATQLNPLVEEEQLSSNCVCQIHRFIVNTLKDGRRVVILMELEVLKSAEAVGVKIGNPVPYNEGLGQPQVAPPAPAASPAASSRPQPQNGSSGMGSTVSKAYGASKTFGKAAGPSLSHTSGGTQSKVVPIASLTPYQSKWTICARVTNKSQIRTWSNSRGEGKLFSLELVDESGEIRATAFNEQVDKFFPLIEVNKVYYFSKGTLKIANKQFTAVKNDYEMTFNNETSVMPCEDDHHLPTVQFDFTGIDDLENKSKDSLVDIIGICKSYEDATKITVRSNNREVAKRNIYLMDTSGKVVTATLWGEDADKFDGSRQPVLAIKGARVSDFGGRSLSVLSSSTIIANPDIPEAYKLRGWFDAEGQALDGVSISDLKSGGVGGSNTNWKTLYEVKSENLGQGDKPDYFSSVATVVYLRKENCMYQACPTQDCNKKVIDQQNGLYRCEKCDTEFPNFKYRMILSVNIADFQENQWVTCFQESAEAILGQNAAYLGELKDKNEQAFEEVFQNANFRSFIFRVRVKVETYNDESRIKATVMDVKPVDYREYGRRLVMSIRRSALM
Sequence of UniProt Q8IZV5 (Q8IZV5 whole entry, looked up): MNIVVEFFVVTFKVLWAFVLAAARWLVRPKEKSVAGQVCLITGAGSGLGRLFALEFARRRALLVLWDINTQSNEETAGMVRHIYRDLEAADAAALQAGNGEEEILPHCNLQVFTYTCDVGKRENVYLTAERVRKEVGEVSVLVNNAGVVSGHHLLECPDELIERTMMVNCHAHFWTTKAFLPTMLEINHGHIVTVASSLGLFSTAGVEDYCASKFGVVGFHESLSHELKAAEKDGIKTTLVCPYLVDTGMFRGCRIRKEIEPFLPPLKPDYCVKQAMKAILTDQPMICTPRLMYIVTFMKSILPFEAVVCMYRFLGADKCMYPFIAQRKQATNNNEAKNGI
Sequence of UniProt Q8WWV3 (Q8WWV3 whole entry, looked up): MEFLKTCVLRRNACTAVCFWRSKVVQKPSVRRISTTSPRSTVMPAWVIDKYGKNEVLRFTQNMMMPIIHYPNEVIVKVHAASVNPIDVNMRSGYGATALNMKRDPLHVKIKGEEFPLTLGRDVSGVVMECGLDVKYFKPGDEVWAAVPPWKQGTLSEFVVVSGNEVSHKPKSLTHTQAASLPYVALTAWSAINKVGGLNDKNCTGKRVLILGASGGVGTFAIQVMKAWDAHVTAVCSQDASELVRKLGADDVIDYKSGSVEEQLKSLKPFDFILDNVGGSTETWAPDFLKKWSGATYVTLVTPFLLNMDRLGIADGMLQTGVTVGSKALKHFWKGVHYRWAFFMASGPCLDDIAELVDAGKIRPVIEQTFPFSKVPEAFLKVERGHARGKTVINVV
Sequence of UniProt Q5T8P6 (Q5T8P6 whole entry, looked up): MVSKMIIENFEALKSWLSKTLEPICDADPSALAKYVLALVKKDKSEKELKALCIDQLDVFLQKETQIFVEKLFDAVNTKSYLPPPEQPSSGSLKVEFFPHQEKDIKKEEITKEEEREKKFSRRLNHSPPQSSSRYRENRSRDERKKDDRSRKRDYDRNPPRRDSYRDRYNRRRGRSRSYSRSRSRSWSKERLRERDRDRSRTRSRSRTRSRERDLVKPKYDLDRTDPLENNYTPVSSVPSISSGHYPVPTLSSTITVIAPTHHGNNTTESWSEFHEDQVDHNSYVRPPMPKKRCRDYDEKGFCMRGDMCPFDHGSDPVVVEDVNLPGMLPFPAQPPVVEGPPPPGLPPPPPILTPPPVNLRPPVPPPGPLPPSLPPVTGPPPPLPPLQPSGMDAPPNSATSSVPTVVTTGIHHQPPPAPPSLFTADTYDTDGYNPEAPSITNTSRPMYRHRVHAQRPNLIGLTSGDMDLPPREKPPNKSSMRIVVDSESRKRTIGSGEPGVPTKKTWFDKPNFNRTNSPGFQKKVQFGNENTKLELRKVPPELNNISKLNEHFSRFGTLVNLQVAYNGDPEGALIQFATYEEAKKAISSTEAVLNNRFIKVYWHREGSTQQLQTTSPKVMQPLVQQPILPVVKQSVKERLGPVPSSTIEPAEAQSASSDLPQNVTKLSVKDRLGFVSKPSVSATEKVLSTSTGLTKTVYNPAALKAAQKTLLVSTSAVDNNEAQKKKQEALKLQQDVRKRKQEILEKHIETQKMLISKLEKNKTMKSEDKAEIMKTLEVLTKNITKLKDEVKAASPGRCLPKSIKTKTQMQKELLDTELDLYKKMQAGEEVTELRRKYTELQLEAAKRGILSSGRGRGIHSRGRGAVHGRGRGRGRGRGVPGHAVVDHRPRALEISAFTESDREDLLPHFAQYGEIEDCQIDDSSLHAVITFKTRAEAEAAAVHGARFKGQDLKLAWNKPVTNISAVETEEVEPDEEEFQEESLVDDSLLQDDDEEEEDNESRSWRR
Sequence of UniProt O95470 (O95470 whole entry, looked up): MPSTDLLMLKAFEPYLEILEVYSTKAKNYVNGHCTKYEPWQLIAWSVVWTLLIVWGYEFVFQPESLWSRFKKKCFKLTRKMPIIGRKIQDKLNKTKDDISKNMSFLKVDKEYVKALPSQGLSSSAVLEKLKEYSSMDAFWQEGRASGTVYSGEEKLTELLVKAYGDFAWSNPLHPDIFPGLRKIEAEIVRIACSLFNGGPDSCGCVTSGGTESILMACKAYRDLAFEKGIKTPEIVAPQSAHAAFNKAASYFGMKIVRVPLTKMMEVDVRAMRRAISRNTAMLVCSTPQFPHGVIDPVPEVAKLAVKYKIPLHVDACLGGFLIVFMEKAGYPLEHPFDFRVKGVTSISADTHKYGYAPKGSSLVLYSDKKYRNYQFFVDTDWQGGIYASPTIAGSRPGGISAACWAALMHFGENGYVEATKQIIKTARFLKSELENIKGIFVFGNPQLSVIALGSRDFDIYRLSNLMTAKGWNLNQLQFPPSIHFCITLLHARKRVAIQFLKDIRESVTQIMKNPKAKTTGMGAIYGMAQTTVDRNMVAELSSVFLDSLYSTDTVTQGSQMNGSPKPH

Target | log2 fold change [1] | log2 fold change (crizotinib) | log2 fold change [2] | log2 fold change [3] | log2 fold change (duvelisib) | log2 fold change (gandotinib) | log2 fold change (tozasertib) | log2 fold change [4] | log2 fold change (doramapimod) | log2 fold change (ispinesib) | log2 fold change (bafetinib) | log2 fold change [5] | log2 fold change (nilotinib) | log2 fold change [6] | log2 fold change (dasatinib) | log2 fold change [7] | log2 fold change [8] | log2 fold change [9] | log2 fold change (tipifarnib) | log2 fold change (mubritinib)
RDH10 (UniProt Q8IZV5) | -0.016 | 0.087 | 0.116 | -0.011 | 0.015 | -0.111 | -0.009 | -0.003 | -0.016 | 0.036 | -0.031 | 0.15 | 0.051 | -0.032 | 0.237 (active) | -0.014 | 0.37 (active) | 0.183 | 0.028 | 0.106
SGPL1 (UniProt O95470) | 0.095 | 0.077 | -0.034 | 0.011 | 0.019 | 0.259 | -0.089 | 0.024 | 0.084 | 0.077 | 0.009 | -0.013 | 0.024 | -0.017 | 0.016 | -0.029 | -0.005 | -0.071 | 0.151 | 0.034
RTN4IP1 (UniProt Q8WWV3) | 0.015 | -0.084 | 0.064 | -0.045 | 0.276 | 0.117 | -0.108 | 0.225 | 0.041 | -0.137 | -0.178 | -0.07 | 0.171 | -0.194 | 0.189 | -0.008 | 0.121 | 0.168 | 0.041 | 0.122
RAB5IF isoform 5 (UniProt Q9BUV8) | -0.036 | -0.094 | 0.076 | -0.007 | 0.078 | 0.04 | -0.156 | -0.002 | 0.025 | 0.157 | 0.034 | -0.01 | -0.042 | -0.011 | 0.062 | -0.051 | -0.054 | 0 | -0.013 | 0.079
RBM33 (UniProt Q96EV2) | -0.01 | 0.058 | -0.063 | -0.077 | 0.016 | 0.03 | -0.019 | 0.043 | -0.022 | -0.085 | -0.055 | 0.012 | -0.036 | -0.143 | 0.013 | -0.11 | 0.024 | -0.013 | 0.085 | -0.004
RSRC1 (UniProt Q96IZ7) | 0.007 | -0.059 | 0.027 | -0.386 (active) | 0.086 | 0.176 | -0.079 | -0.034 | 0.051 | 0.037 | 0.042 | -0.05 | 0.06 | -2.01 (active) | 0.028 | -0.024 | 0.003 | -0.021 | 0.038 | 0.012
RCN3 (UniProt Q96D15) | -0.016 | -0.028 | -0.02 | -0.041 | -0.022 | 0.029 | -0.087 | -0.058 | 0.092 | -0.033 | -0.015 | -0.318 (active) | 0.015 | -0.011 | 0.045 | 0.011 | 0.162 | 0.057 | -0.038 | -0.056
RPTOR (UniProt Q8N122) | 0.012 | -0.188 | -0.031 | 0.033 | 0.045 | -0.115 | 0 | 0.01 | -0.009 | -0.114 | -0.005 | 0.034 | -0.085 | -0.103 | -0.103 | -0.045 | -0.107 | 0.009 | -0.062 | 0.033
RBM17 (UniProt Q96I25) | -0.043 | -0.065 | 0.106 | 0.02 | 0.031 | -0.031 | 0.057 | 0.106 | -0.028 | 0.007 | -0.056 | 0.042 | -0.095 | -0.249 | -0.108 | 0.011 | -0.067 | -0.028 | -0.042 | -0.148
RANBP2 (UniProt P49792) | -0.016 | 0.009 | -0.011 | 0.103 | 0.065 | -0.066 | 0.013 | -0.003 | 0.043 | -0.031 | -0.092 | 0.197 | -0.05 | 0.087 | -0.011 | -0.043 | -0.047 | -0.051 | -0.036 | -0.073
RABGAP1L isoform 3 (UniProt Q5R372) | -0.018 | 0.005 | -0.004 | -0.138 | -0.013 | -0.018 | -0.011 | 0.05 | 0.052 | 0.046 | -0.045 | 0.024 | -0.031 | -0.001 | -0.038 | -0.037 | -0.005 | 0.013 | 0.016 | -0.001
RPS5 (UniProt P46782) | -0.081 | 0 | -0.255 | 0.176 | -0.081 | 0.108 | 0.029 | 0.017 | 0.069 | -0.073 | 0.2 | 0.002 | 0.046 | 0.178 | 0.069 | -0.035 | -0.122 | -0.08 | 0.042 | 0.007
RBM26 isoform 2 (UniProt Q5T8P6) | -0.012 | 0.03 | 0.374 | -0.154 | 0.022 | -0.056 | 0.036 | 0.136 | -0.036 | -0.089 | -0.003 | 0.058 | -0.088 | -0.432 | -0.176 | 0.021 | 0.12 | 0.168 | -0.033 | 0.045
RPL38 (UniProt P63173) | -0.039 | -0.069 | -0.258 (active) | 0.077 | -0.064 | 0.144 | -0.017 | -0.008 | 0.017 | -0.093 | 0.089 | 0.01 | 0.026 | 0.155 | 0.057 | -0.003 | -0.023 | -0.022 | -0.021 | 0.006
RPA1 (UniProt P27694) | -0.028 | -0.019 | -0.199 | 0.036 | -0.035 | -0.103 | 0.015 | 0.022 | -0.05 | 0.004 | 0.029 | 0.019 | -0.051 | -0.1 | 0.077 | 0.016 | -0.004 | 0.015 | -0.074 | 0.026
RGS10 (UniProt O43665) | 0.014 | -0.045 | 0.012 | -0.231 | 0.008 | -0.023 | 0.053 | 0.024 | 0.006 | 0.017 | -0.08 | 0.032 | -0.057 | 0.002 | -0.034 | 0.009 | 0.126 | -0.031 | -0.043 | -0.019
